The target of assay [1] is Thyrotropin-releasing hormone receptor (Homo sapiens) (UniProt P34981). Put plainly: qHTS assay to identify small molecule agonists of the thyrotropin-releasing hormone receptor (TRHR) signaling pathway (AID 1346891; calls by dose curve;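 further: HEK293 cells expressing TRHR with calcium dye readout; series mostly up to about 58 µM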). In short, it runs like this: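 Agonist-mode calcium mobilisation screen: TRHR-transfected HEK293 cells cultured overnight (18 h), dye-loaded for 2 h at 37 °C, exposed to compounds, and monitored by fluorescence for 3 min.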
In general terms: In qHTS, concentration-response curves come from the screen itself.

Assay [2] in a line: Human pregnane X receptor (PXR) small molecule agonists, qHTS cell viability counter screen (AID 1346977). Further: nearly all actives have a fitted effect of over 50% in size. Further: potency means the concentration at half of the fitted maximal effect. In outline:
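Measures live-cell protease fluorescence (CellTiter-Fluor) in PXR-Luc HepG2 cells treated 24hr with compounds at 37C. Cells had 5hr to attach before pin transfer of DMSO solutions.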

Assay [3] can be described thus: Caspase-3/7 induction in CHO-K1 cells by small molecules, qHTS assay (AID 1346980). Further: nearly all actives have a fitted effect of over 15% in size. In short, it runs like this: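 Wild-type cells were seeded at 1,500 per well and settled 5 hr at 37 C, 5% CO2, then exposed to DMSO-dissolved compounds for 17 hr. Caspase-Glo 3/7 reagent was added, and luminescence was read after 30min at room temperature.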
The target in assay [4] is Nuclear receptor subfamily 1 group I member 2 (Homo sapiens) (UniProt O75469). Put plainly: Human pregnane X receptor (PXR) small molecule agonists, qHTS assay (AID 1346982). Further: nearly all actives have a fitted effect of over 35% in size. Further: potency means the concentration at half of the fitted maximal effect. In outline: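 PXR-Luc HepG2 reporter cells (CYP3A4-driven luciferase) in 5% charcoal-stripped FBS medium, plated 5 h before compound addition, then treated 24 h at 37C. Luciferase read by ONE-Glo luminescence after 30 min at room temperature.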
Sequence of Nuclear receptor subfamily 1 group I member 2 (Homo sapiens) (O75469 whole entry, looked up): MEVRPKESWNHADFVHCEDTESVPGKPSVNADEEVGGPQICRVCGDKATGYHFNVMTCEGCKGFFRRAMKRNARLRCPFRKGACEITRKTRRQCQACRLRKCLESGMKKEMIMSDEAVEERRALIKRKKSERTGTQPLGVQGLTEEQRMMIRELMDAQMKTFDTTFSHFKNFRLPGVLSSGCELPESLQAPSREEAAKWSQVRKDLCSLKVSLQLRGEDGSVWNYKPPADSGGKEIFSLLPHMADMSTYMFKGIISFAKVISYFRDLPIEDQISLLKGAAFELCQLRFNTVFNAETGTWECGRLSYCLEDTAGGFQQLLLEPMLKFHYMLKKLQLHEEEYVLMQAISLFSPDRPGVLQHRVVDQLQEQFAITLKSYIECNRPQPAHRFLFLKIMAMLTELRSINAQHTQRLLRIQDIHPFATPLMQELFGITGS

Assay [5] deals with Acetylcholinesterase (Homo sapiens) (UniProt P22303). Put plainly: Acetylcholinesterase (AChE) small molecule antagonists: colormetric cell-based qHTS assay (AID 1347395; calls by dose curve; further: nearly all actives have a fitted effect of over 30% in size; further: potency means the concentration at half of the fitted maximal effect). In short, it runs like this: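 Endogenous AChE of human neuroblastoma SH-SY5Y cells was measured with an Ellman-type DTNB/acetylthiocholine mix. Compound pretreatment lasted 30 min at 37 C; substrate reaction ran 90 min at 37 C.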
Sequence of Acetylcholinesterase (Homo sapiens) (P22303 whole entry, looked up): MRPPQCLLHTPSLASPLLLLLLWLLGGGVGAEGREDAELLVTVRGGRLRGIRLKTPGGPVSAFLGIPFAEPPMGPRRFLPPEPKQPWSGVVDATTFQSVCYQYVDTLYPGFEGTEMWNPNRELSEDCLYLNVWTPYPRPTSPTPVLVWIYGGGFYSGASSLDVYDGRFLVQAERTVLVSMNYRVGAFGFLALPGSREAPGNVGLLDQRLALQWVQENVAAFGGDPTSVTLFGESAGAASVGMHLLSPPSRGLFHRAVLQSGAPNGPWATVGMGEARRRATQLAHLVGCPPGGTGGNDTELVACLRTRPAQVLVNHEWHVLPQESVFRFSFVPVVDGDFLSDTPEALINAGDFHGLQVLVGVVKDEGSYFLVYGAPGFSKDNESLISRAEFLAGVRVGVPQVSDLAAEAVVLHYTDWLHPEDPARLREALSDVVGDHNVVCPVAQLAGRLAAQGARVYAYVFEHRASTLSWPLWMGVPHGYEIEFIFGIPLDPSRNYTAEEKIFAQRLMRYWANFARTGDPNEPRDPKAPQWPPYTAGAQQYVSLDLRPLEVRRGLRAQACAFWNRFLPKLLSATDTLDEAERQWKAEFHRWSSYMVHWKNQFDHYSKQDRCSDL

Assay [6] has the same target. Put plainly: Acetylcholinesterase (AChE) small molecule antagonists: enzyme-based qHTS assay (AID 1347397; calls by dose curve; further: nearly all actives have a fitted effect of over 55% in size). The note with it: Potency: AChE enzyme activity inhibition. In outline: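 Recombinant human AChE, dispensed at 50 mU/mL, was preincubated with Tox21 10K compounds or DMSO vehicle for 30 min at room temperature. DTNB plus acetylthiocholine was then added, and thiocholine was measured colorimetrically after a further 10 min.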

For assay [7] the target is unchanged. Put plainly: Acetylcholinesterase (AChE) small molecule antagonists: fluorescence cell-based qHTS assay (AID 1347398; calls by dose curve; further: nearly all actives have a fitted effect of over 50% in size; further: potency means the concentration at half of the fitted maximal effect). The note with it: Potency: AChE activity. In outline: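 Human SH-SY5Y cells were plated overnight at 37 C, exposed to compound for 30 min at 37 C, 5% CO2, then given acetylthiocholine plus Thiolite Green for 40 min at room temperature; thiocholine fluorescence (Ex/Em 490/520 nm) reports endogenous AChE activity.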

The target is the same in assay [8]. Put plainly: Acetylcholinesterase (AChE) small molecule antagonists: enzyme-based qHTS assay with human liver microsomes (AID 1347399; calls by dose curve; further: nearly all actives have a fitted effect of over 60% in size). The note with it: Potency: qHTS inhibition. In outline:
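Recombinant human AChE (50 mU/mL in the enzyme mix) and human liver microsomes (0.25 mg/mL final) were preincubated with compound and NADPH (0.25 mg/mL final) for 30 min at 37 C. Acetylthiocholine/DTNB was then added; thiocholine was read colorimetrically after 10 min at room temperature.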

The target in assay [9] is Cytochrome P450 2D6 (Homo sapiens) (UniProt P10635). Put plainly: Cytochrome P450 Family 2 Subfamily D Member 6 (CYP2D6) small molecule antagonists: luciferase reporter qHTS assay (AID 1671196). Further: nearly all actives have a fitted effect of over 50% in size. Further: potency means the concentration at half of the fitted maximal effect. In outline:
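Cell-free P450-Glo system: CYP2D6 with proluciferin substrate was pre-incubated with compound for 10 min, then reacted with NADPH regeneration for 1 h at room temperature. Luciferin product was detected after 20 min, and data were reported as relative luminescence units.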
(In general: A reporter such as luciferase makes a cellular process visible.)

Assay [10] deals with Cytochrome P450 2C19 (Homo sapiens) (UniProt P33261). Put plainly: Cytochrome P450 Family 2 Subfamily C Member 19 (CYP2C19) small molecule antagonists: luciferase reporter qHTS assay (AID 1671197). Further: nearly all actives have a fitted effect of over 65% in size. Further: potency means the concentration at half of the fitted maximal effect. In outline:
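P450-Glo CYP2C19 system: enzyme-substrate mix with compound 10 min at room temperature, then NADPH regeneration solution, 1 h at 37C. Proluciferin-to-luciferin conversion detected by luminescence after 20 min with detection reagent; ketoconazole as positive control.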

The target in assay [11] is Cytochrome P450 2C9 (Homo sapiens) (UniProt P11712). Put plainly: Cytochrome P450 Family 2 Subfamily C Member 9 (CYP2C9) small molecule antagonists: luciferase reporter qHTS assay (AID 1671198). Further: nearly all actives have a fitted effect of over 50% in size. Further: potency means the concentration at half of the fitted maximal effect. In outline:
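CYP2C9 activity was measured with a P450-Glo proluciferin substrate. Enzyme–substrate mix was held with compound for 10 min at room temperature, then NADPH regeneration solution was added for 1 h at 37C. Luciferin product was read as luminescence.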

For assay [12], the target named is Cytochrome P450 1A2 (Homo sapiens) (UniProt P05177). Put plainly: Cytochrome P450 Family 1 Subfamily A Member 2 (CYP1A2) small molecule antagonists: luciferase reporter qHTS assay (AID 1671199). Further: nearly all actives have a fitted effect of over 50% in size. Further: potency means the concentration at half of the fitted maximal effect. In outline: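 P450-Glo CYP1A2 enzyme–proluciferin substrate mix with compound 10 min at room temperature, then NADPH regeneration 1 h at room temperature. Luciferin detection reagent added, luminescence read after 20 min; furafylline positive control.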
Sequence of Cytochrome P450 1A2 (Homo sapiens) (P05177 whole entry, looked up): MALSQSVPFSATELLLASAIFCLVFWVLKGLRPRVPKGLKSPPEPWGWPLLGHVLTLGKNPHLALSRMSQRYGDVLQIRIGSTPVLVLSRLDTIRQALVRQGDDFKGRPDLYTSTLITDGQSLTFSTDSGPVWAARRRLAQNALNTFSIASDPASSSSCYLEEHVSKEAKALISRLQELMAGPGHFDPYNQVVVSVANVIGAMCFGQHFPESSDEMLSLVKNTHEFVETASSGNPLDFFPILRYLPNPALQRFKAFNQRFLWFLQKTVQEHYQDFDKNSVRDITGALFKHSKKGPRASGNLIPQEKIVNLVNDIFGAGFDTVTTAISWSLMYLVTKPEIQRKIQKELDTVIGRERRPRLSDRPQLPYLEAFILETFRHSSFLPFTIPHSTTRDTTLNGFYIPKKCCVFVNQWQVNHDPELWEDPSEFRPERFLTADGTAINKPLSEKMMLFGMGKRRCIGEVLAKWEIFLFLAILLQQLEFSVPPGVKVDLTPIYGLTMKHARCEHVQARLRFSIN

The target in assay [13] is Voltage-gated inwardly rectifying potassium channel KCNH2 (Homo sapiens) (UniProt Q12809). Put plainly: Human Ether-a-go-go-Related Gene (hERG) channel small molecule antagonists: fluorescence cell-based qHTS assay (AID 1671200). In outline: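 Quantitative HTS in hERG-U2OS cells: thallium entry through the channel reports activity, read as continuous 480/540 nm fluorescence over 2 min after stimulus addition.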
Sequence of Voltage-gated inwardly rectifying potassium channel KCNH2 (Homo sapiens) (Q12809 whole entry, looked up): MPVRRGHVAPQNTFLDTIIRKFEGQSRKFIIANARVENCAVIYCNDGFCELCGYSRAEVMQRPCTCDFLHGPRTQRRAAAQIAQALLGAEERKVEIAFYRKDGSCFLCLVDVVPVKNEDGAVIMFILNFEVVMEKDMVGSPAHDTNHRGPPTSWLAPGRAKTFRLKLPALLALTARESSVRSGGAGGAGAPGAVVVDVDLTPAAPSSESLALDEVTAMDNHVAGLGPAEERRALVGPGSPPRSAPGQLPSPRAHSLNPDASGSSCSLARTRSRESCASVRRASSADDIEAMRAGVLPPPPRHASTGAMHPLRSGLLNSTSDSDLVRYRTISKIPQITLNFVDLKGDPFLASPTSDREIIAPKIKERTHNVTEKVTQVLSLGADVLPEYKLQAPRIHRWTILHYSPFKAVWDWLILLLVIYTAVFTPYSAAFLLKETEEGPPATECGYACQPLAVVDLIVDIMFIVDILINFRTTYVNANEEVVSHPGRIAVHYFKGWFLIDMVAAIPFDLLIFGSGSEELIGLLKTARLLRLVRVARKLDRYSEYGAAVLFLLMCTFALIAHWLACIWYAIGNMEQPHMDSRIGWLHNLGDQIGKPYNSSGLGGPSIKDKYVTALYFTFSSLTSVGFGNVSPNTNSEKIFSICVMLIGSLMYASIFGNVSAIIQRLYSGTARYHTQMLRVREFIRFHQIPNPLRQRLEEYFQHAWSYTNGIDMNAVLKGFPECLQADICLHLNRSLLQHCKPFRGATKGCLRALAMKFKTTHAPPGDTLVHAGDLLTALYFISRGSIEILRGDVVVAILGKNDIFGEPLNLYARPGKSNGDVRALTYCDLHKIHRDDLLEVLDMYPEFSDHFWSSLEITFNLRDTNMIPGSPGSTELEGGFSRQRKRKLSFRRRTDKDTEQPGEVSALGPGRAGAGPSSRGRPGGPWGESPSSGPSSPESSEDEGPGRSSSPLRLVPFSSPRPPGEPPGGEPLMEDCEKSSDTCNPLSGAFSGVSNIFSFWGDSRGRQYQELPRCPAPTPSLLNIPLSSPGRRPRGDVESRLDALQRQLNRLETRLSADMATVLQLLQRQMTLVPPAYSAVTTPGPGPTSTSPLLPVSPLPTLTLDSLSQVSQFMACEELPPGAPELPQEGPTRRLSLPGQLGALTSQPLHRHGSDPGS
On the technique in general: The hERG channel carries a current that helps repolarise heart muscle cells.

Assay [14] can be described thus: Caspase-3/7 induction in HepG2 cells by small molecules, qHTS cell viability counter screen (AID 1346981). Further: series mostly up to about 92 µM; nearly all actives have a fitted effect of over 30% in size. In short, it runs like this: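 Wild-type HepG2 cells, 2,000/well, settled 5 hr at 37 C, 5% CO2 before compound addition. Viability read by CellTiter-Fluor fluorescence, reagent added after 16 hr compound exposure, then 1 hr at 37C, in the same wells as the caspase read.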

Assay [15] addresses Cytochrome P450 3A4 (Homo sapiens) (UniProt P08684). Put plainly: Cytochrome P450 Family 3 Subfamily A Member 4 (CYP3A4) small molecule antagonists: luciferase reporter qHTS assay (AID 1671201). In outline: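 Inhibition of CYP3A4 is measured as loss of light: the enzyme converts a proluciferin substrate to luciferin, detected luminescently. Reaction ran 1 h at room temperature with NADPH regeneration after a 10 min compound preincubation.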

The nature of assay [16]: Caspase-3/7 induction in HepG2 cells by small molecules, qHTS assay (AID 1346978). Further: nearly all actives have a fitted effect of over 15% in size. In outline:
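Wild-type HepG2 cells (2,000/well) were settled 5 h at 37 C, 5% CO2, then exposed to compounds in DMSO for 17 h. Caspase-3/7 activity was read by luminescence 30 min after adding Caspase-Glo 3/7 reagent at room temperature.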

Assay [17] can be described thus: Caspase-3/7 induction in CHO-K1 cells by small molecules, qHTS cell viability counter screen (AID 1346979). Further: nearly all actives have a fitted effect of over 35% in size. Further: potency means the concentration at half of the fitted maximal effect. In short, it runs like this: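 In the same wells as the caspase read, viability of compound-treated wild-type CHO-K1 cells was assessed using CellTiter-Fluor, added after 16hr at 37C and measured by fluorescence following 1hr further incubation.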

Structures are written as SMILES. A number with no mark means an inactive call. Results filed as inconclusive are left out. Active and inactive are the calls of the source. Unless noted, the call rests on the fitted dose curve; in most records, active means well fitted curve in the direction sought with a large enough effect in the repeat runs; inconclusive means weak or mixed curves; inactive means no such curve, though single readings can be large; an effect the other way counts as inactive or inconclusive.

Sequence of Cytochrome P450 2D6 (Homo sapiens) (P10635 whole entry, looked up): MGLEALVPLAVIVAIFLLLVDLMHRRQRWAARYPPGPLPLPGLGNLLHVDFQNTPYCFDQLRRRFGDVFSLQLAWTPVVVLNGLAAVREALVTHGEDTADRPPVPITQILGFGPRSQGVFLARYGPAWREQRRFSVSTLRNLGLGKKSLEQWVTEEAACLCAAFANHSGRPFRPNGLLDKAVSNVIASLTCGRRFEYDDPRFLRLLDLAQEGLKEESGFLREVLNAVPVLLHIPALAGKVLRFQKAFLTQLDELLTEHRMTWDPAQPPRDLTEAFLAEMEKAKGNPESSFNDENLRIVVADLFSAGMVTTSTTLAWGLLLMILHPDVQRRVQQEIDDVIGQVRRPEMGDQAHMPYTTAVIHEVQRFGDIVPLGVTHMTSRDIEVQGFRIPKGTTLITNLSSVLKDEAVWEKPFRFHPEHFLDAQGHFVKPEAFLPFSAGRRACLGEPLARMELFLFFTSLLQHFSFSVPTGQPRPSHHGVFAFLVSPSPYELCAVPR
Sequence of Cytochrome P450 3A4 (Homo sapiens) (P08684 whole entry, looked up): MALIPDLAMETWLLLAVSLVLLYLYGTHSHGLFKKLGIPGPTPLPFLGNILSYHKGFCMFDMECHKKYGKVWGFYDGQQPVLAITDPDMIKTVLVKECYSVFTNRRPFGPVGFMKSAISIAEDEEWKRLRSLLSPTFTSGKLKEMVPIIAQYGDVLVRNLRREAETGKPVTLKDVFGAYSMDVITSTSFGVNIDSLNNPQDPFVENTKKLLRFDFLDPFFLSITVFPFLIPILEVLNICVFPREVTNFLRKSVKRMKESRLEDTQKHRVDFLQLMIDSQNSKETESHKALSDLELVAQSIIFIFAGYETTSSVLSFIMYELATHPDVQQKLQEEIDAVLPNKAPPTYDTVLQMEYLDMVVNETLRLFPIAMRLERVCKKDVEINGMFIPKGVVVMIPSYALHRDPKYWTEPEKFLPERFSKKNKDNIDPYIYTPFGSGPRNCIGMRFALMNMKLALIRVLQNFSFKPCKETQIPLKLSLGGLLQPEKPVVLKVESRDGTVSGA
Sequence of Cytochrome P450 2C9 (Homo sapiens) (P11712 whole entry, looked up): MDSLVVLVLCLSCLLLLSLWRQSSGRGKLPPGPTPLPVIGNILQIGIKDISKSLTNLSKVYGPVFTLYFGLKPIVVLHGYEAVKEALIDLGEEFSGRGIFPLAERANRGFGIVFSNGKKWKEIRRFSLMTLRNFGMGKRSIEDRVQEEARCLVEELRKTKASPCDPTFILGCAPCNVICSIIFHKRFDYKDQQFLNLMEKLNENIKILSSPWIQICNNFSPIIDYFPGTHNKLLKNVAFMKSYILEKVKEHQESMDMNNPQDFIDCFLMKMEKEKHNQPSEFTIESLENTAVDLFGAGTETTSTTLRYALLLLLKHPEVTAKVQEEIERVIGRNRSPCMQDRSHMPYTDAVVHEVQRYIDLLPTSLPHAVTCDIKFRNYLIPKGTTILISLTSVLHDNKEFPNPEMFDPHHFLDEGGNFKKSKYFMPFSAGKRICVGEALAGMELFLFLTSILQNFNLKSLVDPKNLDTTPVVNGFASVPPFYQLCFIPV
Sequence of Cytochrome P450 2C19 (Homo sapiens) (P33261 whole entry, looked up): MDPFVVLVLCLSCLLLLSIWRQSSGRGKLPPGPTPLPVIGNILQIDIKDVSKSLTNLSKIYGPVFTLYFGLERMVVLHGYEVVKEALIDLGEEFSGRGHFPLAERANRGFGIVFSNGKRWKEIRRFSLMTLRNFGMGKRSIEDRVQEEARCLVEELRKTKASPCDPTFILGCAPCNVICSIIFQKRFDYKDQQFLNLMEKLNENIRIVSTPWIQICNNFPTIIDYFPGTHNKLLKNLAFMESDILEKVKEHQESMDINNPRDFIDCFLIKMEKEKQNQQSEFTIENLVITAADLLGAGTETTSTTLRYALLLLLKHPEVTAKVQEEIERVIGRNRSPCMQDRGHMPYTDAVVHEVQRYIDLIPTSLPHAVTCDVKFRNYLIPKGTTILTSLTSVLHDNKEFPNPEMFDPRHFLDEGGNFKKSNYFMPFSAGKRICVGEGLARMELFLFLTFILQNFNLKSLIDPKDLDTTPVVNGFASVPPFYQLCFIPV

Turning to `COc1nn(CSP(=S)(OC)OC)c(=O)s1`, the Potency entry in assay [1], in assay [2], in assay [3], in assay [6], in assay [7] and in assay [8] was “inactive” each time. In [13], the Potency result is “inactive”. Besides, the Potency in [4] was 54.5 µM (active); in [5], 69.6 µM (active); in [9] it was 31.7 µM (active); in [10] it was 0.633 µM (active); in assay [11], 5.48 µM (active); in assay [12], 7.96 µM (active).

Take `COC1=CC(=O)O[C@@H](CCc2ccccc2)C1`: the Potency result in assay [1], in assay [2], in [3], in assay [14], in assay [5] and in assay [6] was “inactive” in each case. The Potency result in assay [7], in assay [8], in [9], in [13] and in assay [15] was “inactive” throughout. Besides, the Potency in assay [4] was 63.6 µM (active); in assay [10] it was 5.87 µM (active); in [11], 33 µM (active).

Consider `COP(=O)(OC)O/C(=C/Cl)c1cc(Cl)c(Cl)cc1Cl`, for which the Potency result in assay [1], in assay [2], in assay [16], in assay [14], in assay [6] and in [8] was “inactive” in each case. Further, the Potency entry in [13] and in assay [15] was “inactive” each time. Also, the Potency in assay [4] is 72.4 µM (active); in assay [5] it was 42.2 µM (active); in [7] it was 37.6 µM (active); in assay [9] it was 33.5 µM (active); in assay [10] it was 5.31 µM (active); in assay [11], 23.7 µM (active). For the same compound, in [12], the Potency is 2.66 µM (active).

Turning to `[CH3][Sn]([CH3])([Cl])[Cl]`, the Potency result in assay [1], in [2], in [3], in [14], in [4] and in assay [5] was “inactive” throughout. Besides, the Potency entry in assay [6], in [7], in assay [8], in assay [9], in [10] and in assay [11] was “inactive” in each case. The Potency entry in assay [12], in [13] and in assay [15] was “inactive” in each case.

Consider `c1ccc(C2CC2)c(OCC2=NCCN2)c1`, for which the Potency result in assay [1], in assay [2], in assay [17], in assay [3], in [14] and in [4] was “inactive” in each case. In addition, the Potency entry in [6], in [7], in assay [8], in [10], in [11] and in assay [15] was “inactive” throughout. Moreover, the Potency in assay [9] was 4.36 µM (active).

As to `N#Cc1cc(I)c(O)c(I)c1`, the Potency result in [1], in assay [3], in assay [5], in [6], in assay [7] and in [8] was “inactive” each time. Besides, the Potency entry in [9], in [13] and in [15] was “inactive” throughout. In addition, the Potency in assay [2] was 43.3 µM (active); in assay [17], 68.6 µM (active); in assay [4] it was 54.5 µM (active); in [11], 22.4 µM (active).

Consider `CCCCCCCCOC(=O)c1ccc(C(=O)OCCCCCCCC)c(C(=O)OCCCCCCCC)c1`, for which the Potency result in assay [1], in [2], in [17], in assay [3], in assay [14] and in [4] was “inactive” throughout. In addition, the Potency result in assay [5], in assay [6], in assay [7], in assay [8], in assay [9] and in [12] was “inactive” each time. Further, in assay [15], the Potency entry was “inactive”. The Potency in assay [10] is 80.6 µM (active).

`COC(=O)C(Cl)C(=O)OC`: the Potency entry in [1], in assay [2], in assay [3], in [14], in assay [4] and in assay [5] was “inactive” in each case. Besides, the Potency entry in assay [6], in [7], in [8], in [9], in assay [11] and in assay [12] was “inactive” each time. For the same compound, the Potency result in [13] and in [15] was “inactive” each time.

Source of the values: PubChem BioAssay (Tox21).
